This is an account of results in PubChem BioAssay AID686979 (National Center for Advancing Translational Sciences (NCATS), 2013).

Structures are written as SMILES. Among all 420,000 compounds or so, about 50,000 (12%) were called active. A call without a number means that no potency is given here. Not shown: some 26% with an inconclusive outcome. Calls come from the whole dose curve; as a rule, active = well fitted inhibition curve with a large enough effect; inconclusive = small, poorly fitted or top-dose-only effect; inactive = flat fitted curve, though single readings scatter. For the sample, actives were picked, then their nearest neighbours and some compounds at random.
Potency is the fitted concentration of half-maximal effect.

A short description of this experiment: qHTS for Inhibitors of human tyrosyl-DNA phosphodiesterase 1 (TDP1): qHTS in cells in presence of CPT. Note: nearly all actives have a fitted effect of over 55% in size. The note with it: chicken DT40 Tdp1-/-;hTDP1 cells + 20 nM CPT, ATP luminescence, 48 h; series mostly up to 46.2 µM. The procedure, abridged: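 Chicken DT40 Tdp1-/- cells complemented with human TDP1, 400 cells/well, exposed to compounds plus 20 nM camptothecin for at least 48 h at 37 C; viability read as ATP content by CellTiter-Glo luminescence.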
A general note: qHTS replaces the single test concentration by a dilution series.
`COc1ccc(S(=O)(=O)N2CCSCC2)cc1`: the Potency result was “inactive”.

Turning to `CN(C)c1ccc(C2N(C)C(=O)c3ccccc3N2C)cc1` (stereo not given), the Potency result is “inactive”.

Take `CCc1noc(C)c1C(=O)N1CCCC(N2CCN(c3ccc(F)cc3)CC2)C1` (stereo not given): the Potency entry is “inactive”.

Take `O=C(CN1C(=O)NC(Cc2c[nH]c3ccccc23)C1=O)Nc1ccccc1C(F)(F)F` (stereo not given): the Potency entry was “inactive”.

For `COc1ccc(S(=O)(=O)NCC(=O)NCc2cc(=O)n(C)c(=O)n2C)cc1F`, the Potency result was “inactive”.

On to `Cc1c(O)cc2c(c1C)O[C@](C)(CCC[C@H](C)CCC[C@H](C)CCCC(C)C)CC2`, for which the Potency entry was “inactive”.

Consider `Cc1ccccc1SCC(=O)OCC(=O)N1CC(=O)Nc2ccccc21`, for which the Potency result is “inactive”.

Consider `CC(=O)Nc1ccc(NC(=O)CC2CCCC2)cc1`, for which the Potency entry was “inactive”.

Consider `COc1ccccc1CNC(=O)c1cc(-c2cc(F)ccc2OC)n[nH]1`, for which the Potency result is “inactive”.

With `CCC(=O)NC(NCC1CCCO1)C(Cl)(Cl)Cl` (stereo not given), the Potency result was “inactive”.

For `Cc1ccc(SCC(=O)c2sc(-c3ccccc3)nc2C)cc1`, the Potency result is “inactive”.

In the case of `COCCn1c(N)c(N(Cc2ccccc2)C(=O)C2CCCCC2)c(=O)[nH]c1=O`, the Potency result is “inactive”.

As to `COc1cc(C(=O)Nc2ccc(OCc3cc(=O)n4cc(C)sc4n3)cc2)cc(OC)c1OC`, the Potency result is “inactive”.

For `O=C(Nc1nnc(Cc2ccc(Cl)cc2)s1)c1cccnc1`, the Potency result was “inactive”.

Turning to `CCCCc1ccc(NC(=O)NCc2cccnc2)cc1`, the Potency entry was “inactive”.

For `COc1ccc(C)cc1NC(=O)CSc1cccc[n+]1[O-]`, the Potency result is “inactive”.

For the compound `O=C(Nc1nccs1)C1CCN(S(=O)(=O)c2ccc(Cl)c(C(F)(F)F)c2)CC1`, the Potency result is “inactive”.

In the case of `COc1ccc(CN2CCCC(CNC(=O)c3ccc(F)cc3)C2)cc1OC` (stereo not given), the Potency result is “inactive”.

Take `O=C(COC(=O)/C=C/c1ccc(Br)o1)Nc1cccc(S(=O)(=O)N2CCOCC2)c1`: the Potency entry was “inactive”.

In the case of `O=C(c1cccc(-n2cccc2)c1)N1CCN(S(=O)(=O)c2ccc(F)cc2)CC1`, the Potency entry is “inactive”.

In the case of `COc1cc(NC(=O)C2CCN(c3cnccn3)CC2)cc(OC)c1`, the Potency entry is “inactive”.

Consider `CCOc1ccc(NC(=O)CSc2nncn2C)cc1`, for which the Potency entry was “inactive”.

Regarding `CC(=O)c1cccc(-c2cnc3c(NC=O)cc(-c4ccccc4Oc4ccccc4)cn23)c1`, the Potency is 14.6 µM (active).

With `CCOC(=O)C=Cc1ccc(C(=O)OCC)[nH]1`, the Potency is 13 µM (active).

Regarding `Cc1nnc(SC(C(=O)c2ccccc2)c2ccccc2)[nH]c1=O` (stereo not given), the Potency result was “inactive”.

For `CCN(CC)c1ccc(NC(=O)Cn2nc3c(cc2=O)CCCC3)c(C)c1`, the Potency entry was “inactive”.

For `CCNC(=O)C1(C)CCCN(C(=O)c2c(C)noc2C)C1` (stereo not given), the Potency result was “inactive”.

On to `O=C(/C=C/Sc1ncn[nH]1)c1ccc(Cl)cc1`, for which the Potency is 2.31 µM (active).

Turning to `O=C(c1ccc(Cl)c(S(=O)(=O)N2CCCCC2)c1)N1CCCCCC1`, the Potency entry was “inactive”.

As for `C#CC(C)(C)NC(=O)c1cnc(-c2ccccc2)nc1-c1ccccc1`, the Potency entry is “inactive”.

`COc1cccc(-c2nn(C)c3sc(C(=O)N4CCN(c5ccccc5)CC4)cc23)c1`: the Potency is 23.1 µM (active).

Turning to `CCOc1ccc(NC(=O)CCC(=O)N2CC(C)Oc3ccc(C)cc32)cc1` (stereo not given), the Potency was 25.9 µM (active).

With `CS(=O)(=O)Nc1ccc(C(=O)N2CCCC2)cc1`, the Potency result is “inactive”.

With `Cc1ccsc1C(=O)OCC(=O)Nc1cccc(F)c1`, the Potency result is “inactive”.

In the case of `Cc1cc2ccccn2c1C(=O)c1cccc(S(=O)(=O)N2CCOCC2)c1`, the Potency was 14.6 µM (active).

With `N=c1n(CCc2ccccc2)c2ccccc2n1Cc1ccccc1F`, the Potency is 7.31 µM (active).

As for `CCS(=O)(=O)C1=NSC2=NC(=O)/C(=C\c3ccc(OS(=O)(=O)c4ccccc4)cc3)C(=N)N21`, the Potency entry was “inactive”.

In the case of `COc1cccc(CCNC(=O)c2cccc(NC(=O)C3=C(C)OCCS3)c2)c1`, the Potency was 23.1 µM (active).

In the case of `CC(=O)OCCOCn1cnn2c(=O)c(Br)c(C)nc12`, the Potency entry is “inactive”.

For the compound `Cn1nc(C(F)(F)F)c2cc(C(=O)N3CCOCC3)sc21`, the Potency entry is “inactive”.

Regarding `CN(C)/N=C/c1cn(-c2ccccc2)nc1-c1cccnc1`, the Potency entry is “inactive”.

In the case of `CCOC(=O)c1ccc(N2C(=O)CC(Sc3nc(O)c(CC)c(=O)[nH]3)C2=O)cc1` (stereo not given), the Potency entry is “inactive”.

Consider `O=S(=O)(c1ccc(Cl)s1)N1CCC2(CC1)OCCO2`, for which the Potency entry is “inactive”.

For the compound `CC(CC(=O)N1CCN(c2ccccc2)CC1)S(=O)(=O)c1ccc2c(c1)NC(=O)CS2` (stereo not given), the Potency was 23.1 µM (active).

On to `COc1cc(C(=O)N2CCOCC2)cc(OC)c1OC`, for which the Potency result is “inactive”.

Take `O=C(NCc1ccccc1)c1ccc(S(=O)(=O)Nc2cccc(C(F)(F)F)c2)cc1`: the Potency result is “inactive”.

With `CCOc1ccc(OCCSc2nc3ccccc3n2CC(=O)O)cc1`, the Potency result is “inactive”.

For `Cc1ccc(/C=N/NC(=S)NC2CCCCC2)o1`, the Potency was 14.6 µM (active).

With `Nn1c(SCc2ccccc2)nnc1C1CCCCC1`, the Potency result is “inactive”.

With `O=C(Cn1nnc(-c2ccc3c(c2)OCO3)n1)NCc1ccco1`, the Potency entry was “inactive”.

Consider `C[C@]12CC[C@H](O)CC1=CCC1C2CC[C@@]2(C)C1CC[C@@H]2NC(=O)CCC(=O)O` (stereo not given in full), for which the Potency result is “inactive”.

Regarding `COC(=O)C[C@@H]1C=C[C@@H](NC(=O)c2ccc3c(c2)OCO3)[C@@H](CO)O1`, the Potency entry is “inactive”.

In the case of `CC(C)Oc1c(Br)cc(Br)cc1/C=N/NC(N)=S`, the Potency is 16.4 µM (active).

Regarding `CN(Cc1cccnc1)C(=O)c1cc(COc2ccc3ncccc3c2)on1`, the Potency is 4.61 µM (active).

In the case of `CS(=O)(=O)n1nc(-c2ccccc2)nc1NCc1ccco1`, the Potency result is “inactive”.

Turning to `CCn1ccnc1C[C@@H]1COc2ccccc2O1`, the Potency entry was “inactive”.

Consider `COc1ccc(Cl)cc1-n1c(CCC(=O)O)ccc1-c1ccc(C)cc1`, for which the Potency entry is “inactive”.

Regarding `O=C(CCCn1c(=O)[nH]c2cc(Cl)ccc2c1=O)NCCN1CCN(c2ccccc2)CC1`, the Potency is 23.1 µM (active).

Take `CCOC(=O)c1ccc2[nH]c(C)c(CN3CCN(C)CC3)c(=O)c2c1`: the Potency result was “inactive”.

Consider `CCOc1cc(/C=C2\C(=N)N3N=C(C)SC3=NC2=O)ccc1OCCOc1ccccc1`, for which the Potency entry was “inactive”.

For `O=C(c1cccnc1)N(Cc1ccccc1)C(=O)c1cccnc1`, the Potency entry is “inactive”.

For `CCOC(=O)C(C)N(c1ccccc1Cl)S(C)(=O)=O` (stereo not given), the Potency entry was “inactive”.

For `COc1cccc(C(=O)NCc2ccc3c(c2)CCN3C(=O)c2ccncc2)c1`, the Potency entry was “inactive”.

Turning to `CCc1ccc(NC(=O)Cn2ncn3c(cc4ccccc43)c2=O)cc1`, the Potency entry is “inactive”.

With `COc1ccc(OCC(=O)NCCS(=O)(=O)N2CCN(c3ccc(F)cc3)CC2)cc1`, the Potency result was “inactive”.

Take `CCC1SC(CC)C(=O)N(CC(=O)NC2CCCCC2)C1=O` (stereo not given): the Potency entry was “inactive”.

`NC(CSC(c1ccccc1)(c1ccccc1)c1ccc(-c2ccccc2)cc1)C(=O)O` (stereo not given): the Potency entry was “inactive”.

Turning to `CCC(=O)Nc1ccc(C(=O)CSc2nnc(CNc3ccc(Cl)cc3)o2)cc1OC`, the Potency was 20.6 µM (active).

As for `CCCCN(C(=O)c1cccc(N2C(=O)c3ccccc3C2=O)c1)c1c(N)n(CCCC)c(=O)[nH]c1=O`, the Potency result was “inactive”.

For `Cc1ccc(NC(=S)N2CCCC(c3ccccc3)=N2)cc1`, the Potency entry was “inactive”.
